MARV entry inh – blocks Marburg virus binding to or entry into cells | Marburg virus pseudotyped entry inhibition, cell reporter | Potency, µM (top dose mostly 37.8 µM), inactives show at the highest dose activity change, negative = inhibition, hits mostly inhibitors | 300,000 compounds, 1.8% hits | AID 540276; calls by dose curve; tested in HEK293 cells
LASV entry inh – inhibitors of Lassa virus binding or cell entry; AID 540256; Lassa virus pseudotype entry inhibition, cell reporter; 300,000 compounds, 1.2% hits; Potency, µM (doses to about 37.9 µM), inactives show at the top dose activity change, negative = inhibition, hits mostly inhibitors; calls by dose curve; tested in HEK293 cells; note: nearly all actives have a fitted effect of over 50% in size
HCV inh – blocks hepatitis C virus; 340,000 compounds, 3.4% hits; AID 651820; Potency, µM (highest dose often 41.8 µM), inactives show at the top dose activity change, negative = inhibition, usual class: inhibitors; Huh7.5.1 HCVcc-Cre infection, luciferase reporter, 44 h; active = well fitted inhibition curve with a large enough effect; inconclusive = small, poorly fitted or top-dose-only effect, or another doubt; inactive = no such curve, though single readings can be large or run the other way
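After 44 h co-culture of compound, cells and HCVcc-Cre (~0.5 moi), substrate is added for 15 min at room temperature and luciferase measured over 15 sec. Cells were seeded at 1,000/well and pre-cultured 4 h.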
Vaccinia mCherry – inhibitors of vaccinia virus infection (mCherry reporter signal) | Vaccinia virus mCherry reporter infection, fluorescence | 310,000 compounds, 0.63% hits | AID 720579 | Potency, µM (top dose mostly 36.5 µM), for inactives: at the highest dose activity change, negative = inhibition, hits mostly inhibitors; calls by dose curve; tested in A549 cells; note: nearly all actives have a fitted effect of over 35% in size
Vaccinia Venus – vaccinia inhibition (Venus reporter) | Vaccinia virus Venus reporter expression, fluorescence | 330,000 compounds, 0.46% hits | Potency, µM (highest dose often 36.5 µM), inactives show at the highest dose activity change, negative = inhibition, actives largely listed as inhibitors; calls by dose curve; tested in A549 cells; note: nearly all actives have a fitted effect of over 30% in size
* = called active by the depositor; i = inactive; ? = inconclusive; / = no result shown; [ ] = another dose, or the depositor's remark. Only some compounds are listed: those with a hit (about 4.6% of all), similar ones and a draw of the others. % is set by controls: 0 for no effect and ±100 for the full control effect; potency is the fitted concentration of half-maximal effect.

SMILES	MARV entry inh	LASV entry inh	HCV inh	Vaccinia mCherry	Vaccinia Venus
COc1ccc(Nc2cc(C(=O)NCCCN3CCOCC3)c3ccccc3n2)cc1OC	1%	?	-18%	/	/
O=C(CC(c1cccs1)N1Cc2ccccc2C1=O)Nc1ccccc1F (centres undefined)	/	-12%[46.1 µM]	/	-19%	-7%
Cc1noc(C)c1CSc1nc2sc3c(c2c(=O)n1C)CCCC3	?	5%	?	/	/
COc1ccc(-c2nc(CSCC(=O)N3CCN(C)CC3)c(C)o2)cc1OC	/	/	-5%	/	/
COC(=O)c1ccccc1NC(=O)C1=CC(c2ccc(C)cc2)=NS(=O)(=O)N1C	?	?	/	-1%	-10%
O=C(/C=C/c1ccccc1Cl)Nc1cccc(S(=O)(=O)NC2=NCCCCC2)c1	?	6%	?	-6%	-26%
COc1cc([N+](=O)[O-])ccc1NC(=O)NCC1CCN(Cc2ccc(Cl)cc2)CC1	?	-28%[46.1 µM]	13µM*	-28%	?
COc1cc(-c2cccs2)cc(=O)c2c(C)oc(C)c12	-26%	-17%	11µM*	-7%	23%
CCN(CCCNC(=O)c1cc2c(=O)n(CC)c3ccccc3c2s1)c1ccccc1	16%[46.1 µM]	-12%[46.1 µM]	/	-14%	-9%
O=C(CCc1ccccc1)NNC(=O)COc1ccc(Br)cc1	2%[46.1 µM]	4%	11µM*	-2%	-16%
O=C(Nc1ccc2c(c1)OCO2)c1ccc(Cl)cc1Cl	6.3µM*	?	-22%	-14%	-19%
Cc1ccc(Cn2c(SCC(=O)NCC3CCCO3)nc3ccsc3c2=O)cc1 (centres undefined)	-11%[46.1 µM]	-15%	8.9µM*	-8%	-3%
Cc1ccc(CNC(=O)C(C)n2ccc3cc(S(=O)(=O)N4CCCC4)ccc32)cc1 (centres undefined)	/	-25%[46.1 µM]	/	i	-23%
COc1cc2c(c(OC)c1OC)C1(c3ccccc3)CCCCCC1[C@@H]2NC(=O)C(F)(F)F (some centres undefined)	-15%[14.2 µM]	?	/	/	/
Cc1ccc(NC(=O)CSc2nnc(CSc3nc(C)cc(C)n3)n2Cc2ccco2)c(C)c1	7%	2%	11µM*	i	-12%
CCOc1ccc(NC(=O)C2CCCN(c3ccc(Sc4ccc(C)cc4)nn3)C2)cc1 (centres undefined)	?	?	/	-10%	-15%
CCN(CC)C(=O)CSc1nc2cc3c(cc2c(=O)n1Cc1ccc2c(c1)OCO2)OCO3	0%	-3%	?	/	/
COc1ccc(C(=O)Nc2nnc(SCC(=O)Nc3ccc(NC(C)=O)cc3)s2)c(OC)c1	/	/	-12%	/	/
Cc1ccc2[nH]c(=O)c(CN(CCN3CCOCC3)C(=O)Nc3ccc(F)cc3)cc2c1	-10%	-1%	5%	/	-10%
CCc1ccc(-c2cc(C(=O)Nn3cnnc3)c3ccccc3n2)cc1	1µM*	1.3µM*	11%	-14%	-5%
Cc1cc(/C=N/n2cnnc2)c(C)n1-c1ccc(Cl)cc1	?	-20%	10%	i	-8%
O=C(/C=C/c1ccc(Cl)cc1Cl)Nc1ccc(CN2CCOCC2)cc1	/	/	3.2µM*	/	/
COc1ccc(C(=O)Nc2ccc(C(=O)OCC(=O)c3ccccc3)cc2)cc1	?	?	13%	11%	8%
COc1ccc(C(=O)c2oc3ccccc3c2NC(C)=O)cc1	?	26%	6.3µM*	-13%	-26%
Cc1ccc(-c2nc(C(Cl)Cl)c3ccccc3n2)cc1	/	/	3.5µM*	/	/
SMILES	MARV entry inh	LASV entry inh	HCV inh	Vaccinia mCherry	Vaccinia Venus
O=C1/C(=C/c2ccccc2Cl)SC(=S)N1CCCC(=O)N(CCO)c1ccccc1	/	/	13µM*	/	/
COc1cccc(CNC(=O)c2c(OC)cc(=O)n3c2CCN(C(=O)C2CC=CCC2)CC3)c1 (centres undefined)	/	/	/	-16%	-10%
Cc1ccc(Cl)cc1Nc1nn2c(=O)c3ccc(C(=O)NCc4ccc(F)cc4)cc3nc2s1	/	4%[46.1 µM]	/	?	?
N#CCCN1CCN(C(=S)c2ccc(-c3cccc(Cl)c3)o2)CC1	-16%	26%	-3%	-30%	-20%
CCc1cccc(NC(=O)CNC(=O)N2CC(=O)Nc3ccccc32)c1	/	/	11%	/	/
CCN(c1ccccc1)S(=O)(=O)c1ccc(OC)c(NC(=O)Cc2ccc(OC)c(OC)c2)c1	/	/	6.3µM*	/	/
CCOc1ccc(C(=O)Nc2ccc3nc(Nc4cccc(C(F)(F)F)c4)cc(C)c3c2)cc1OCC	/	0%[46.1 µM]	/	3%	-6%
CC[C@]12c3[nH]c4ccccc4c3CCN1C(=O)C(CC(=O)NC/C=C(\C)CCC=C(C)C)C[C@@H]2C(=O)N1CCN(C(=O)c2ccco2)CC1 (some centres undefined)	/	/	?	-5%	-19%
CCN(CC)S(=O)(=O)c1ccc2c(c1)c(=O)c(C(=O)NCCOC)cn2C	-8%	-1%	0%	/	/
COc1ccc([C@H]2/C(=C(\O)c3ccccc3)C(=O)C(=O)N2c2ncccn2)cc1OC	1%	/	/	/	/
Cc1cccc(CNC(=O)c2ccc3c(c2)N(C)C(=O)C2CCCCN32)c1 (centres undefined)	/	?	/	-7%	-11%
Cc1cc(Cc2ccc(N)c(C)c2)ccc1N	1%	-1%	-8%	?	-5%
O=C(/C=C\c1ccc2c(c1)OCO2)NC1CC(=O)N(c2ccc(Cl)cc2)C1 (centres undefined)	/	6%[46.1 µM]	/	-7%	-8%
Cc1ccc(Cl)cc1NC(=O)Cn1c(=O)cc(C)c2c(C)nn(C)c21	/	0%[46.1 µM]	/	-28%	-19%
CC1CCc2sc(C(=O)NCc3ccc(F)cc3)cc2C1 (centres undefined)	-6%	5%	11%	/	/
CCC(=O)Nc1ccc(C(=O)N/N=C/c2ccccc2[N+](=O)[O-])cc1	14%	?	27%	/	/
COC(=O)c1ccc(-c2nc3cc(Cl)c(N)cc3s2)cc1	0.5µM*	?	0%	-27%	-11%
CCCCc1ccc(NC(=O)CSc2nc(=O)n(CCN(C)C)c3c2CCC3)cc1	?	?	?	28µM*	14µM*
COc1ccccc1Nc1ncnc2c1c(C)c(C)n2CCCN(C)C	/	/	4µM*	/	/
O=C(Nc1cccc(S(=O)(=O)C(F)F)c1)c1ccc(S(=O)(=O)N2CCOCC2)cc1	?	-10%	-13%	5%	-14%
CSc1cccc(NC(=O)/C=C/c2ccc(Cl)cc2)c1	2%	-1%	13µM*	/	/
COC(=O)c1cn(-c2ccccc2)nc1-c1ccc(OC)cc1	/	/	13µM*	-12%	-22%
O=C(NCC1COc2ccccc2O1)C1CCN(S(=O)(=O)c2ccc(Cl)cc2)CC1 (centres undefined)	/	/	11µM*	/	/
CCCOc1ccc(C(=O)NNC(=S)NC(=O)c2cc(-c3ccc(Cl)cc3)nc3ccccc23)cc1	?	-10%	16µM*	-20%	-12%
COCCCNC(=O)c1cc(-c2cccnc2)nc2ccccc12	9%[46.1 µM]	-15%[46.1 µM]	4%	-13%	-9%
Fc1ccc(Nc2c(-c3ccccn3)nc3ccc(Cl)cn23)cc1	-1%[46.1 µM]	10%[46.1 µM]	/	-4%	9%
COc1ccc(NC(=O)Nc2cccc(-c3cn4cccnc4n3)c2)cc1	?	1%[46.1 µM]	/	-4%	-8%
COc1ccc(COc2cc(-c3cccc(OC)c3)nc3ccc(NC(=O)c4ccc(OC)cc4)cc23)cc1	?	?	7.1µM*	i	-11%
